According to the supplement of paper PMC6331611:
± gives the standard deviation of the averaged measurements. The full ranking holds about 1,600 compounds; the median of “normalized growth (OD600, IQM-normalized) in LPM” is about 1, and the lowest 2% start at about 0.014. The full list was thinned out, with the lowest values kept by preference.

tested on: Salmonella enterica serovar Typhimurium SL1344; experiment: normalized growth (OD600, IQM-normalized) in LPM (fraction of plate interquartile mean); higher = more bacterial growth (less inhibition); settings: LPM pH 5.8; 10 µM; 16 h

Row | Compound | normalized growth
1 | CC(=O)NCCCCCC(=O)O | 1.11 ± 0.034
2 | Oc1c(I)cc(I)c2cccnc12 | 0.58 ± 0.02
3 | CCCCCCCCCCCCCCCCCCCCCCO | 1.11 ± 0.1
4 | CN(N=O)C(=O)N[C@H]1C(O)O[C@H](CO)[C@@H](O)[C@@H]1O (mixture of isomers) | 0.929 ± 0.021
5 | CC1(C)[C@H]2CC[C@]1(CS(=O)(=O)O)C(=O)C2=Cc1ccc(C=C2C(=O)[C@@]3(CS(=O)(=O)O)CC[C@@H]2C3(C)C)cc1 | 0.989 ± 0.073
6 | CC[C@H](C)[C@H](N)C1=N[C@H](C(=O)N[C@@H](CC(C)C)C(=O)N[C@H](CCC(=O)O)C(=O)N[C@H](C(=O)N[C@H]2CCCCNC(=O)[C@H](CC(N)=O)NC(=O)[C@@H](CC(=O)O)NC(=O)[C@H](Cc3cnc[nH]3)NC(=O)[C@@H](Cc3ccccc3)NC(=O)[C@H]([C@@H](C)CC)NC(=O)[C@@H](CCCN)NC2=O)[C@@H](C)CC)CS1 | 1.06 ± 0.043
7 | CCN(CC)C(=O)/C(C#N)=C/c1cc(O)c(O)c([N+](=O)[O-])c1 | 0.924 ± 0.023
8 | Nc1nc(Cl)nc2c1ncn2[C@@H]1O[C@H](CO)[C@@H](O)[C@@H]1F | 1.11 ± 0.025
9 | CN(C)[C@@H]1C(O)=C(C(N)=O)C(=O)[C@@]2(O)C(O)=C3C(=O)c4c(O)cccc4[C@@](C)(O)[C@H]3C[C@@H]12 | 0.0127 ± 0.00026
10 | CCCCCCCCCCCCCCCC[N+](C)(C)C | 0.982 ± 0.038
11 | O=C(Nc1ccccc1)OCC(CN1CCCCC1)OC(=O)Nc1ccccc1 (centres undefined) | 0.903 ± 0.047
12 | CCCNC(C)(C)COC(=O)c1ccccc1 | 0.983 ± 0.027
13 | O=C(N[C@H](CO)[C@H](O)c1ccc([N+](=O)[O-])cc1)C(Cl)Cl | 0.0146 ± 0.00075
14 | O=C1c2cccc(O)c2C(=O)c2c(O)cccc21 | 0.827 ± 0.05
15 | CC(=O)OC1CC2CCC1(C)C2(C)C (centres undefined) | 1.21 ± 0.048
16 | CCCc1nc(C(C)(C)O)c(C(=O)OCc2oc(=O)oc2C)n1Cc1ccc(-c2ccccc2-c2nnn[nH]2)cc1 | 1.005 ± 0.0069
17 | CCN(CC)CCOc1ccc(C(=C(Cl)c2ccccc2)c2ccccc2)cc1 | 1.07 ± 0.023
18 | CC(=O)Nc1ncc([N+](=O)[O-])s1 | 0.899 ± 0.018
19 | Cl.N=C(N)NCCC[C@H](N)C(=O)O | 1 ± 0.042
20 | C/C(=C\C(=O)OCCCCCCCCC(=O)O)C[C@@H]1OC[C@H](C[C@@H]2O[C@H]2[C@@H](C)[C@H](C)O)[C@@H](O)[C@H]1O | 0.00952 ± 0.00017
21 | CC(=O)Nc1cccc(O)c1 | 1.02 ± 0.014
22 | C=NC(C(=O)NC1C(=O)N2C1SC(C)(C)C2C(=O)O)c1ccccc1 (centres undefined) | 0.913 ± 0.058

Row | Compound | normalized growth
23 | O=[N+]([O-])c1ccc(O)c2ncccc12 | 0.00762 ± 0.00015
24 | CSCC[C@H](NC(=O)[C@H](Cc1c[nH]c2ccccc12)NC(=O)CCNC(=O)OC(C)(C)C)C(=O)N[C@@H](CC(=O)O)C(=O)N[C@@H](Cc1ccccc1)C(N)=O | 1.09 ± 0.026
25 | C=C(C)[C@H]1CC=C(C)CC1 | 0.978 ± 0.024
26 | Nc1ncn([C@@H]2O[C@H](CO)[C@@H](O)[C@H]2O)c(=O)n1 | 0.0134 ± 0.00024
27 | C[C@H]1c2cccc(O)c2C(=O)C2=C(O)[C@]3(O)C(=O)C(C(N)=O)=C(O)[C@@H](N(C)C)[C@@H]3[C@@H](O)[C@@H]21 | 0.0125 ± 0.00056
28 | Cc1ccc(Nc2c(F)cccc2Cl)c(CC(=O)O)c1 | 1.11 ± 0.053
29 | CC(C)(S)[C@@H](N)C(=O)O | 1.083 ± 0.0063
30 | CCc1cn([C@H]2C[C@H](O)[C@@H](CO)O2)c(=O)[nH]c1=O | 0.664 ± 0.046
31 | OCc1ccccc1O | 1.05 ± 0.04
32 | NC(=O)C1(N2CCCCC2)CCN(CCCC(=O)c2ccc(F)cc2)CC1 | 1.02 ± 0.051
33 | C[C@H]1O[C@@H](n2cc(F)c(=O)[nH]c2=O)[C@H](O)[C@@H]1O | 0.412 ± 0.11
34 | CC(=O)N(CC(O)CO)c1c(I)c(C(=O)NCCO)c(I)c(C(=O)NCC(O)CO)c1I (centres undefined) | 1.05 ± 0.036
35 | COC(=O)/C=C/C(=O)OC | 1.42 ± 0.16
36 | Oc1ccc(OCc2ccccc2)cc1 | 0.91 ± 0.11
37 | CCCCCCNC(=O)n1cc(F)c(=O)[nH]c1=O | 0.007569 ± 7.1e-05
38 | NC1CCN(c2c(F)cc3c(=O)c(C(=O)O)cn(C4CC4)c3c2Cl)C1 (centres undefined) | 0.0132 ± 0.00024
39 | CS(=O)(=O)c1ccc([C@@H](O)[C@@H](CF)NC(=O)C(Cl)Cl)cc1 | 0.0094 ± 0.00019
40 | C=C(NC(=O)C(=C)NC(=O)c1csc(C2=N[C@@H]3c4csc(n4)[C@H]4NC(=O)c5csc(n5)[C@H]([C@](C)(O)[C@@H](C)O)NC(=O)[C@H]5CSC(=N5)/C(=C/C)NC(=O)[C@H]([C@@H](C)O)NC(=O)c5csc(n5)[C@]3(CC2)NC(=O)[C@H](C)NC(=O)C(=C)NC(=O)[C@H](C)NC(=O)[C@H]([C@@H](C)CC)N[C@@H]2C=Cc3c([C@H](C)O)cc(nc3[C@H]2O)C(=O)O[C@@H]4C)n1)C(N)=O | 1 ± 0.09
41 | C[N+]1(C)[C@@H]2CC[C@H]1C[C@@H](OC(=O)C(O)c1ccccc1)C2 (some centres undefined) | 0.976 ± 0.081
42 | CN(C)[C@@H]1C(O)=C(C(=O)NCN2CCCC2)C(=O)[C@@]2(O)C(O)=C3C(=O)c4c(O)cccc4[C@@](C)(O)[C@H]3C[C@@H]12 | 0.854 ± 0.027
43 | CC(=O)OCC(=O)[C@@]1(O)CC[C@H]2[C@@H]3CCC4=CC(=O)CC[C@]4(C)[C@@]3(F)[C@@H](O)C[C@@]21C | 1.09 ± 0.11
44 | C[C@@H]1CN(c2c(F)c(N)c3c(=O)c(C(=O)O)cn(C4CC4)c3c2F)C[C@H](C)N1 | 0.0193 ± 0.0046
